Measurements as given in PubChem BioAssay.
Activity calls are given as the source filed them.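 How the source made its calls: active means compounds whose cell count with miR-34 switched on is under 0.7 times the count with it off; inactive means the rest.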

Assay: sensitizers of A549 cells to miR-34 induction, primary screen, imaging, A549 dox-inducible miR-34, nuclei and caspase counts (AID 1347080); further: test concentration not given here
Conditions: A549 miR-34 inducible, Hoechst nuclei count, 48 h
[1] = stronger effect = lower value, cell number ratio, induced over uninduced
[2] = measured here: relative caspase fold change +Dox/-Dox
[3] = measured here: total cells with miR-34 induction, stronger effect = lower value
[4] = measured here: total cells without miR-34 induction

SMILES | fold change [1] | fold change [2] | cell count [3] | cell count [4]
N#Cc1cc2c(OCC(O)CN3CCN(C(c4ccccc4)c4ccccc4)CC3)cccc2[nH]1 (stereo not given) | 0.956 (inactive) | 1.38 | 1480 | 1550
C[C@@H](O)CCC[C@H](O)/C=C/C1=C(C/C=C\CCCC(=O)O)C(=O)CC1 | 0.915 (inactive) | 1.31 | 5730 | 6260
CCOC(=O)c1ccc(N=Nc2ccc(O)c(CC(=O)O)c2)cc1 | 0.95 (inactive) | 0.801 | 6160 | 6490
CCCCCC(=O)CC[C@H]1C(=O)C[C@H](O)[C@@H]1C/C=C\CCCC(=O)O | 1.27 (inactive) | 1.09 | 6060 | 4770
O=C(O)CCC/C=C\C[C@@H]1[C@@H](/C=C/[C@H](O)CCc2ccccc2)[C@H](O)C[C@@H]1O | 0.915 (inactive) | 1.56 | 5340 | 5830
CC(C)=CCC/C(C)=C/CC/C(C)=C/CC[C@]1(C)CCc2cc(O)c(C)c(C)c2O1 | 0.98 (inactive) | 0.749 | 5370 | 5480
CCC(O)/C=C/C=O (stereo not given) | 0.941 (inactive) | 1.21 | 5860 | 6230
C[C@H](CCCO)[C@H]1CC[C@H]2[C@@H]3[C@H](O)C[C@H]4CC(=O)CC[C@]4(C)[C@H]3C[C@H](O)[C@]12C | 0.847 (inactive) | 0.203 | 4760 | 5610
C#C[C@]1(O)CC[C@H]2[C@@H]3CCC4=CC(=O)CCC4[C@H]3CC[C@@]21CC (stereo not given in full) | 0.961 (inactive) | 0.754 | 6080 | 6330
CCCCC[C@H](O)/C=C/[C@H]1C(=O)C[C@H](O)[C@@H]1C/C=C\CCCC(=O)NC(CO)CO | 0.913 (inactive) | 1.9 | 5680 | 6220
CCCCCCCCCCCC(=O)O | 1.01 (inactive) | 1.12 | 5910 | 5870
O=C(O)CCC/C=C\C[C@@H]1[C@@H](/C=C/[C@@H](O)CCc2cccc(C(F)(F)F)c2)[C@H](O)C[C@@H]1O | 1.01 (inactive) | 1.2 | 5710 | 5640
CCCCC/C=C\C/C=C\C/C=C\CCCCCCC(=O)OC | 1.11 (inactive) | 0.903 | 6440 | 5790
CCCCC[C@H](O)/C=C/[C@H]1C=CC(=O)[C@H]1C/C=C\CCCC(=O)O | 1.06 (inactive) | 1.6 | 6170 | 5800
CC(C)=CCC/C(C)=C/CC/C(C)=C/CSc1ccccc1C(N)=O | 0.994 (inactive) | 0.741 | 5740 | 5780
CC\C=C/C=C/C=C/C=C\CCCCCCCC(=O)O | 0.875 (inactive) | 0.385 | 4740 | 5410
COc1ccc(/C=C/c2ccccc2F)cc1 | 0.866 (inactive) | 1.67 | 5810 | 6700
CCCCC[C@H](O)/C=C/[C@@H]1[C@@H](C/C=C\CCCCO)[C@@H](O)C[C@H]1O | 0.871 (inactive) | 1.35 | 5490 | 6300
COc1ccc2cc(CC(=O)O)ccc2c1 | 0.964 (inactive) | 1.2 | 5630 | 5840
CCCCC[C@H](O)/C=C/[C@H]1[C@H](O)CC(=O)[C@@H]1C/C=C\CCCC(=O)NC(CO)CO | 1.04 (inactive) | 1.67 | 6080 | 5870

SMILES | fold change [1] | fold change [2] | cell count [3] | cell count [4]
C=C1O[C@@](CO)(n2cnc3c(N)ncnc32)[C@H](O)[C@@H]1O | 0.941 (inactive) | 1.1 | 4870 | 5180
CCCCCCCC/C=C\CCCCCCCC(=O)OCC(O)COP(=O)(O)O (stereo not given) | 1.12 (inactive) | 0.696 | 5760 | 5140
CCCCCCCCCCCCCCCCC/C=C/C(=O)O | 0.976 (inactive) | 0.547 | 5370 | 5500
CC(C)CCOc1ccc(N)cc1 | 0.779 (inactive) | 2.13 | 3780 | 4850
CC(=O)O[C@@]12CO[C@@H]1C[C@H](O)[C@@]1(C)C(=O)[C@H](OC(=O)O)C3=C(C)[C@@H](OC(=O)[C@H](O)[C@@H](NC(=O)c4ccccc4)c4ccccc4)C[C@@](O)([C@@H](OC(=O)c4ccccc4)C12)C3(C)C (stereo not given in full) | 1.13 (inactive) | 0.603 | 1340 | 1180
CC(C)CCOc1ccc(NC(=S)Nc2ccc(OCCC(C)C)cc2)cc1 | 0.881 (inactive) | 0.401 | 4560 | 5170
CCCCCCCCCCCCCCCC(=O)OC[C@H](COP(=O)([O-])OCC[N+](C)(C)C)OC(=O)CCCCCCCC(=O)/C=C/C(=O)O | 0.943 (inactive) | 0.858 | 5750 | 6100
CCCCC[C@@H](O)/C=C/[C@H]1C=CC(=O)[C@@H]1CCCCCCC(=O)O | 0.9 (inactive) | 0.638 | 4870 | 5400
CC1CCN=C(N)C1 (stereo not given) | 0.966 (inactive) | 0.767 | 6190 | 6410
CCCCC[C@H](O)/C=C/[C@H]1CC[C@H](O)[C@@H]1C/C=C\CCCC(=O)O | 0.956 (inactive) | 1.76 | 6120 | 6400
CCCCCC(=O)CC[C@H]1[C@H](O)CC(=O)[C@@H]1CCCCCCC(=O)O | 0.94 (inactive) | 1.43 | 5620 | 5980
CCCCCCCCCCCC(=O)c1nc2ncccc2o1 | 0.934 (inactive) | 1.01 | 5110 | 5460
CC(C)CCCC(C)NC(C)C (stereo not given) | 0.993 (inactive) | 0.874 | 8610 | 8670
CCOC(=O)c1c(Cc2cccc(Cl)c2)[nH]c2c1cc(O)c1ccccc12 | 0.954 (inactive) | 1.94 | 4980 | 5220
CCCCCCCC/C=C\CCCCCCCC(=O)N[C@@H](CO)C(=O)O | 1.01 (inactive) | 1.73 | 5230 | 5180
CC(C)c1cc2c(c(O)c1O)C13CCCC(C)(C)C1CC2OC3=O (stereo not given) | 0.942 (inactive) | 1.02 | 5390 | 5730
CCCCC[C@H](O)/C=C/[C@@H]1c2cc(CCCCC(=O)O)n(-c3ccccc3)c2C[C@H]1O | 0.958 (inactive) | 1.14 | 6340 | 6620
CCCCC[C@H](O)/C=C/[C@@H]1[C@@H](C/C=C\CCCC(=O)NC(CO)CO)[C@@H](O)C[C@H]1O | 1.01 (inactive) | 1.3 | 6050 | 5980
COc1cc([C@@H]2OC[C@@H](c3cc(OC)c(OC)c(OC)c3)O2)cc(OC)c1OC | 0.96 (inactive) | 0.869 | 5040 | 5250
CCCCC[C@](C)(O)/C=C/[C@H]1C(=O)C[C@H](O)[C@@H]1C/C=C\CCCC(=O)O | 1.01 (inactive) | 0.91 | 5200 | 5160

SMILES | fold change [1] | fold change [2] | cell count [3] | cell count [4]
CCCCCC/C=C/C=C\CCCCCCCC(=O)O | 0.985 (inactive) | 0.691 | 5840 | 5920
CCOC(=O)c1ccnc(C(=O)OCC)c1 | 0.975 (inactive) | 0.9 | 5540 | 5690
CC(C)OC(=O)CCC/C=C\C[C@H]1C(=O)C[C@@H](O)[C@@H]1/C=C/[C@@H](O)COc1cccc(C(F)(F)F)c1 | 0.919 (inactive) | 1.4 | 5960 | 6490
CCCCC[C@H](O)/C=C/[C@@H]1[C@@H](C/C=C\CCCC(=O)N(CC)CC)[C@@H](O)C[C@H]1O | 0.98 (inactive) | 0.858 | 5500 | 5610
CC#CCC(C)[C@@H](O)/C=C/[C@@H]1[C@H]2C/C(=C\CCCC(=O)O)C[C@H]2C[C@H]1O (stereo not given in full) | 0.903 (inactive) | 1.4 | 4970 | 5500
C=C(C)[C@@H]1CCC(C)=C[C@H]1c1c(O)cc(C)cc1O | 0.94 (inactive) | 1.01 | 5290 | 5630
CCCCC/C=C\C/C=C\CC/C=C\CCCC(=O)OC | 0.951 (inactive) | 0.414 | 6030 | 6340
CCCCCCCCCCCCCCCCOC[C@H](COP(=O)([O-])OCC[N+](C)(C)C)OC(=O)CCC | 0.868 (inactive) | 0.912 | 5110 | 5890
CCCCCCCCCC(=O)N[C@@H](Cc1c[nH]c2ccccc12)C(=O)N[C@@H](CC(N)=O)C(=O)N[C@@H](CC(=O)O)C(=O)N[C@@H]1C(=O)NCC(=O)N[C@@H](CCCN)C(=O)N[C@@H](CC(=O)O)C(=O)N[C@H](C)C(=O)N[C@@H](CC(=O)O)C(=O)NCC(=O)N[C@H](CO)C(=O)NC([C@@H](C)CC(=O)O)C(=O)N[C@@H](CC(=O)c2ccccc2N)C(=O)OC1C (stereo not given in full) | 0.953 (inactive) | 0.725 | 8550 | 8980
O=C(CN=C(c1ccccc1)c1ccccc1)OCc1ccccc1 | 0.875 (inactive) | 1.1 | 5290 | 6050
CCCCCCCCCCCCCCCC(=O)OC[C@H](COP(=O)([O-])OCC[N+](C)(C)C)OC(=O)CCCCCCCCCCCCCCC | 0.881 (inactive) | 0.572 | 5330 | 6060
O=C(O)CCC/C=C\CC1C(=O)C[C@@H](O)[C@@H]1/C=C/[C@@H](O)COc1ccccc1 (stereo not given in full) | 0.868 (inactive) | 1.75 | 5400 | 6220
O=C(O)c1c[nH]c2c(ccc3cccnc32)c1=O | 0.93 (inactive) | 0.866 | 5740 | 6180
CCCCCCCCCCCCCCCCOC[C@H](COP(=O)([O-])OCC[N+](C)(C)C)SC(C)=O | 0.92 (inactive) | 0.945 | 4720 | 5130
O=C(O)CCC/C=C\C[C@@H]1[C@@H](CC[C@@H](O)CCc2ccccc2)[C@H](O)C[C@@H]1O | 0.863 (inactive) | 1.41 | 5880 | 6810
CCCCC[C@H](O)/C=C/[C@@H]1[C@H](C/C=C\CCCC(=O)NCCO)[C@@H](O)C[C@H]1O | 1.11 (inactive) | 0.881 | 6440 | 5790
COc1ccc(/C=C/C(=O)CC(=O)/C=C/c2cccc(O)c2OC)cc1O | 0.925 (inactive) | 1.39 | 3510 | 3790
CCCC/C=C/C=C/C=C\CCCCCCCC(=O)OC | 0.701 (inactive) | 0.864 | 3920 | 5590
O=C(O)CCCCCCCCCCCNC(=O)NC1CCCCC1 | 0.963 (inactive) | 0.896 | 5580 | 5790
Cc1ccccc1C#Cc1ccc(CCC(=O)O)cc1 | 1.11 (inactive) | 1.21 | 6610 | 5930
